Lamin A splicing = modulators of lamin A splicing. AID 1487. HeLa LMNA splicing GFP/RFP minigene ratio, 48 h. Potency, µM (titrated, usually from 46.1 µM), hits mostly inhibitors. hit rate 0.01% among 200,000; active = well fitted inhibition curve with a large enough effect in the signal ratio, with a control signal flat, not every such curve was filed as active; inconclusive = small, poorly fitted or top-dose-only effect, or effect the other way, or a change in a side signal; the % refers to the signal ratio
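Read-out is the ratio of GFP to DsRed2 object intensity, acquired by 488 nm laser-scanning cytometry on HeLa lamin A-EGFP minigene reporter cells. Compound incubation 48 hrs at 37 °C in Opti-MEM with 2% FBS; DMSO 0.5% final.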
ALDH1A1 block = ALDH1A1 (human) enzyme inhibition. P00352. Purified ALDH1A1, NADH fluorescence, propionaldehyde substrate. Potency, µM (doses to about 75.3 µM), actives largely listed as inhibitors. hit rate 7.3% among 220,000
PNC assembly inh = perinucleolar compartment assembly inhibition; PC3M PTB-GFP, PNC prevalence imaging, 16 h; active compounds read low; activity change (PNC), negative = inhibition, % at 10 µM; hit rate 3.1% among 140,000; AID 2417;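 active = readout at or below -70, meaning at least 70% loss of cells showing the perinucleolar compartment, a nuclear body marking cancer cells; inconclusive = readout between -30 and a set limit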
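Read-out is percentage of cells bearing a perinucleolar compartment, from automated 20x imaging of fixed, Hoechst-stained PC3M PTB-GFP cells. Cells were seeded 4 h, then exposed 16 h to compound (23 nl of library stock) in duplicate plates.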
HPGD block = HPGD (human) dehydrogenase inhibition; P15428; hit rate 4.3% among 150,000; Potency, µM, actives largely listed as inhibitors; purified HPGD, NADH fluorescence kinetic, PGE2 substrate
Target sequence (P15428 whole entry, looked up): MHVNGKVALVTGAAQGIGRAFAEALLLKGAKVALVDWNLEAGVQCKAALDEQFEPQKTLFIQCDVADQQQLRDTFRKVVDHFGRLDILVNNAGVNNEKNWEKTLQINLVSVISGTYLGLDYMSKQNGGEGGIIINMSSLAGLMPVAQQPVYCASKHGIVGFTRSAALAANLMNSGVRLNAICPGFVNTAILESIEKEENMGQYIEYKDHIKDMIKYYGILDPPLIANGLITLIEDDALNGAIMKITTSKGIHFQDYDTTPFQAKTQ
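NADH formation kinetics: reaction with 30 uM PGE2 and 1 mM NAD+ (final), 20 nM enzyme, Tris-HCl pH 8 with Tween 20, after 15 min compound preincubation at room temperature. Fluorescence change, last versus first of five reads.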
12-hLO inh = inhibitors of human 12-lipoxygenase (ALOX12). P18054. purified 12-hLO, xylenol orange hydroperoxide absorbance. Potency, µM (highest dose often 57.1 µM), hits mostly inhibitors. hit rate 0.12% among 150,000. AID 1452; active = well fitted inhibition curve with a large enough effect; inconclusive = small, poorly fitted or top-dose-only effect; also: nearly all actives have a fitted effect of over 55% in size
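Lipoxygenase turnover measured by absorbance at 573 and 405 nm after Fe-XO development. Human 12hLO 150 nM, arachidonate 40 uM, pH 7.0 Hepes buffer with detergent; 15 min compound preincubation, 30 min reaction.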
Each line names hits and unclear results; the compound was inactive in the other large screens. Shown are actives, neighbours in structure and some others; about 10% of the full set was active somewhere. Unless noted, calls follow the shape of the dose curve; as a rule, active = well fitted inhibition curve with a large enough effect (not every such curve was filed as active); inconclusive = small, poorly fitted or top-dose-only effect, or another doubt; inactive = no such curve, though single readings can be large or run the other way.

CCOC(=O)c1ccccc1NS(=O)(=O)c1ccc(S(=O)(=O)N2CCCC2)cc1	Lamin A splicing inconclusive, ALDH1A1 block 22µM, PNC assembly inh inconclusive
N#CCCCSc1nnnn1-c1cc(C(F)(F)F)cc(C(F)(F)F)c1	none (no result: Lamin A splicing, PNC assembly inh, 12-hLO inh)
FC(F)(F)c1cnc(NNC(=S)Nc2ccc(Cl)cc2)c(Cl)c1	Lamin A splicing inconclusive, ALDH1A1 block 5.01µM, PNC assembly inh inconclusive
CCc1ccccc1NC(=O)CN1C(=O)C2CCCN2c2ncc(Cl)cc21 (centres undefined)	ALDH1A1 block 17.8µM, PNC assembly inh inconclusive
CC(C)(C)c1nnc2sc(SC/C(O)=C(\C#N)c3nc4ccccc4[nH]3)nn2c1=O	ALDH1A1 block inconclusive, PNC assembly inh -95, HPGD block 20µM
Cc1ccc(C(=O)NCCCC(=O)O)o1	PNC assembly inh inconclusive
CC(Sc1ccsc1[N+](=O)[O-])C(=O)NCCc1ccc(Cl)cc1 (centres undefined)	ALDH1A1 block 3.2µM
COC(=O)c1ccc(N2NC(=O)/C(=C/c3ccc(-c4ccc(Cl)c(C(=O)O)c4)o3)C2=O)cc1	ALDH1A1 block 8.9µM (no result: PNC assembly inh, HPGD block, 12-hLO inh)
COc1ccc(-c2nc(CSCC(=O)N3CCN(c4cccc(C)c4C)CC3)c(C)o2)cc1OC	none (no result: ALDH1A1 block, PNC assembly inh, HPGD block, 12-hLO inh)
CCOc1ccc(C(=O)c2cnc3ccccc3c2N2CCN(CC)CC2)cc1	ALDH1A1 block 8.9µM (no result: Lamin A splicing, PNC assembly inh, HPGD block, 12-hLO inh)
O=C(c1ccccc1Br)N1CCN(c2ccc([N+](=O)[O-])c(N3CCOCC3)c2)CC1	ALDH1A1 block 7.9µM (no result: PNC assembly inh, HPGD block, 12-hLO inh)
Cc1ccccc1-c1nc2sc3c(c2c(=O)o1)CCC3	HPGD block 16µM
COc1ccc(N=C2S/C(=C\c3ccc(OC(C)C(=O)O)c(OC)c3)C(=O)N2CCc2c[nH]c3ccccc23)cc1 (centres undefined)	ALDH1A1 block 14.1µM (no result: PNC assembly inh, HPGD block, 12-hLO inh)
N/C(=N\OC(=O)Oc1ccccc1)c1cccc([N+](=O)[O-])c1	ALDH1A1 block inconclusive
CCOC(=O)c1c2c(c(=S)n(-c3ccccc3)c1N)CCC2	ALDH1A1 block 14.1µM (no result: HPGD block)
COc1ccc(/C=C/C(=O)NCCc2ccc(S(N)(=O)=O)cc2)cc1	ALDH1A1 block 10µM, PNC assembly inh inconclusive
COCCNC(=O)c1ccc2c(c1)NC(=O)C(CS(=O)(=O)Cc1ccc(F)cc1Cl)N2 (centres undefined)	none (no result: ALDH1A1 block, PNC assembly inh, HPGD block, 12-hLO inh)
Cc1ccccc1-c1nc2sc3c(c2c(=O)n1N)CCCC3	ALDH1A1 block inconclusive, PNC assembly inh inconclusive, HPGD block 25µM
Cc1ccc(OCC(O)Cn2c(NCCc3ccccc3)nc3c2c(=O)[nH]c(=O)n3C)cc1 (centres undefined)	none
O=C(CCCCCCN1C(=O)c2ccccc2C1=O)NC1CCCCC1	HPGD block 4.47µM
COc1cccc(Cn2c(=O)c(-c3ccccc3)nc3cnc(N(C)C)nc32)c1	ALDH1A1 block inconclusive, HPGD block inconclusive (no result: Lamin A splicing, PNC assembly inh)
CC(N)CCCP(=O)(O)O (centres undefined)	none (no result: Lamin A splicing, PNC assembly inh, HPGD block, 12-hLO inh)
NC(=O)COC(=O)c1ccc2c(c1)S(=O)(=O)N=C1CCCCCN12	ALDH1A1 block 8.9µM
COc1ccc(-n2cnc3cc(C(=O)NCCC4=CCCCC4)ccc32)cc1	none (no result: ALDH1A1 block, PNC assembly inh, HPGD block, 12-hLO inh)
Cc1cc(C)c2c(N)c(S(=O)(=O)c3ccccc3)sc2n1	Lamin A splicing inconclusive, ALDH1A1 block inconclusive, HPGD block inconclusive
COc1ccc(Cn2ccc3nc(C)c(C(=O)N4CCN(c5ccccc5F)CC4)cc3c2=O)cc1	none (no result: ALDH1A1 block, PNC assembly inh, HPGD block, 12-hLO inh)
C[C@H]1Cc2c(COc3ccccc3)nc3c(c2CO1)CN(C(=O)c1ccco1)CC3	none (no result: PNC assembly inh)
O=C(CCc1ccccc1)NCc1nc2cccnc2n1Cc1ccc(F)cc1	none (no result: ALDH1A1 block, PNC assembly inh, HPGD block, 12-hLO inh)
COc1cc(/C=C/C(=O)c2ccc(O)cc2)ccc1OCC#N	Lamin A splicing inconclusive, ALDH1A1 block inconclusive
CCCc1nn(C)c2c(=O)[nH]c(-c3ccccc3OCC)nc12	Lamin A splicing inconclusive, ALDH1A1 block inconclusive, HPGD block inconclusive
COCCn1c(=O)c(-c2ccc(F)cc2)nc2cncnc21	none (no result: Lamin A splicing, PNC assembly inh)
COc1ccc(NC(=O)CC(=O)Nc2ccc(OC)cc2OC)c(OC)c1	PNC assembly inh -127
O=C(c1ccccc1Oc1ccccc1)N1CCN(c2ccccc2)CC1	Lamin A splicing inconclusive, ALDH1A1 block 22µM
Nc1nc2ccccc2[nH]1	ALDH1A1 block 20µM (no result: Lamin A splicing, PNC assembly inh)
CCOc1ccc(CNC(=O)CCC(=O)N2Cc3ccccc3Oc3ncccc32)cc1	none (no result: ALDH1A1 block, PNC assembly inh, HPGD block, 12-hLO inh)
Cc1ccc(OCC(=O)N/N=C/C=C/c2ccco2)cc1	ALDH1A1 block inconclusive
COc1cc(C)ccc1OCCSc1nnc(-c2cccs2)o1	none (no result: ALDH1A1 block, PNC assembly inh, HPGD block, 12-hLO inh)
COCCCN=C(c1ccco1)n1c(=S)nc(-c2ccco2)n(CCCOC)c1=S	Lamin A splicing inconclusive, ALDH1A1 block 3.5µM, PNC assembly inh inconclusive, HPGD block 28µM
CNC(=O)[C@H](C)[C@@H]1C[C@@]1(C)[C@@H](NC(=O)OCc1ccccc1)c1ccccc1	none
CC(C)(C)c1cc(C(=S)N2CCN(CCO)CC2)cc(C(C)(C)C)c1O	ALDH1A1 block 18µM, PNC assembly inh inconclusive, HPGD block 25µM, 12-hLO inh inconclusive
COc1ccc(C=NCCCN2CCOCC2)cc1	ALDH1A1 block 20µM
O=C(Oc1cccc(N2C(=O)CCC2=O)c1)c1ccccc1	none
Cc1ccc(Cn2c(SCC(=O)NCC3CCCO3)nc3ccsc3c2=O)cc1 (centres undefined)	ALDH1A1 block 20µM (no result: PNC assembly inh, HPGD block, 12-hLO inh)
CCOC(=O)C1CCCN(C(=O)CCc2ccccc2)C1 (centres undefined)	ALDH1A1 block inconclusive (no result: HPGD block)
